Source: PubChem BioAssay
BAZ2B inh – inhibitors of human BAZ2B bromodomain; Potency, µM (top dose mostly 114 µM), without a hit: at the top dose activity change, negative = inhibition, actives largely listed as inhibitors; AlphaScreen BAZ2B-H3K14Ac peptide displacement; 360,000 compounds, 4.4% hits; Q9UIF8; note: potency is the fitted concentration of half-maximal effect; % is set by controls: 0 for no effect and ±100 for the full control effect; nearly all actives have a fitted effect of over 60% in size
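Complex of BAZ2B and biotin-H3K14Ac (50 nM apiece) forms over 30 min at RT, then faces library compounds up to 110 uM for another 30 min; AlphaScreen beads added, 20 min dark incubation, luminescence read.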
CtBP-E1A blk – CtBP/E1A binding inhibition. AlphaScreen GST-E1A/His-CtBP binding, 1536-well; hits give low values. activity change, % (test concentration not listed). 340,000 compounds, 0.49% hits. AID 651724; in the data active = activity change below about -65%; inconclusive = mostly about -30% to -63%; note: % is set by controls: 0 for no effect and ±100 for the full control effect
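Homogeneous bead-based format: GST-tagged E1A captured on glutathione donor beads, His-tagged CtBP on nickel acceptor beads; compounds precede bead addition by 2 h at 37 °C.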
Six1-Eya2 blk – inhibitors of human Six1/Eya2 interaction; activity change, % (concentration not given with the values); AlphaScreen GST-Six1/His-Eya2 binding, biochemical; hits give low values; 360,000 compounds, 0.56% hits; in the data active = activity change below about -65%; inconclusive = mostly about -30% to -63%; note: % is set by controls: 0 for no effect and ±100 for the full control effect
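Six1/Eya2 binding was read as AlphaScreen signal after compounds were pinned into GST-Six1 plus His-tagged Eya2 (5X stock 250/500 nM) in pH 8.0 Tris/NaCl/TCEP buffer, beads added, then incubated 1 h, 37 C, dark.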
JMJD2A Tudor inh – JMJD2A Tudor domain (human) inhibition; AlphaScreen JMJD2A-Tudor / H3K4me3 peptide binding; Potency, µM (highest dose often 114 µM), for the others: at the highest dose activity change, negative = inhibition, most hits filed as inhibitors; 390,000 compounds, 4.4% hits; AID 504339; note: potency is the fitted concentration of half-maximal effect; % is set by controls: 0 for no effect and ±100 for the full control effect; nearly all actives have a fitted effect of over 50% in size
G9a inh – inhibitors of human histone lysine methyltransferase G9a. Q96KQ7. 350,000 compounds, 8.8% hits. Potency, µM (doses to about 102 µM), for the others: top-dose activity, negative = inhibition, actives largely listed as inhibitors. G9a H3K9 monomethylation, AlphaScreen, 2 h; note: potency is the fitted concentration of half-maximal effect; % is set by controls: 0 for no effect and ±100 for the full control effect; nearly all actives have a fitted effect of over 75% in size
Target sequence (Q96KQ7 913-1193 limits assumed): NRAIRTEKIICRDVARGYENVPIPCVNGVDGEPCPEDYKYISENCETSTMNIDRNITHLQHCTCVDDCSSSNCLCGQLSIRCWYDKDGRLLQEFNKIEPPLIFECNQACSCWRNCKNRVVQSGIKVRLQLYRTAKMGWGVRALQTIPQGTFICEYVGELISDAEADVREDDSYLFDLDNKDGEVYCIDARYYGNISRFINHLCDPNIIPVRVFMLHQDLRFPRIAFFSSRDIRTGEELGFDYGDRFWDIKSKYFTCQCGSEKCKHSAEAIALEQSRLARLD
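AlphaScreen detection with an anti-monomethyl H3K9 antibody quantified product after a 2 h room-temperature reaction containing 500 nM biotinylated H3K9 peptide, 20 µM SAM and 20 nM enzyme, which had been preincubated 15 min with compound.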
HP1b binding inh – blocks HP1-beta chromodomain binding to methylated histone tails | Potency, µM (top dose mostly 114 µM), without a hit: top-dose activity change, negative = inhibition, most hits filed as inhibitors | P83916 | 390,000 compounds, 0.56% hits | AlphaScreen HP1-beta / biotin-H3K9me3 peptide binding; note: potency is the fitted concentration of half-maximal effect; nearly all actives have a fitted effect of over 70% in size
Target sequence (P83916 whole entry, looked up): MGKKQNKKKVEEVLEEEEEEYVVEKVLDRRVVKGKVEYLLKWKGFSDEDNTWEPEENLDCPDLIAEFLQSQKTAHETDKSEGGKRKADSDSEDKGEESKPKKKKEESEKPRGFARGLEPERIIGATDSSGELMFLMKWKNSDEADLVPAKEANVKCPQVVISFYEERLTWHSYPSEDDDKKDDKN
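Compound inhibition of the preformed complex between 50 nM HP1-beta and 50 nM biotinylated H3K9me3 peptide was read by AlphaScreen. Buffer was PBS pH 7.4 with 0.01% Tween-20. Incubations ran 30 min at room temperature, with 10 ug/mL donor/acceptor beads.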
An asterisk follows results filed as active; ? = inconclusive; . = no result shown; [ ] = another dose, or the depositor's remark. Shown are actives, neighbours in structure and some others; about 10% of the full set was active somewhere. Unless noted, calls come from the whole dose curve; as a rule, active = well fitted inhibition curve with a large enough effect; inconclusive = small, poorly fitted or top-dose-only effect; inactive = no such curve, though single readings can be large or run the other way.

SMILES | BAZ2B inh | CtBP-E1A blk | Six1-Eya2 blk | JMJD2A Tudor inh | G9a inh | HP1b binding inh
Fc1ccc(-c2c[nH]c(=S)n2Cc2ccccc2)cc1 | -38% | -7 | -17 | ? | 1.1µM* | 20%
COc1ccc(CC(=O)Nc2ccc(F)c(Cl)c2)cc1S(=O)(=O)N1CCOCC1 | 12% | . | -2 | -14% | 4%[12.7 µM] | 27%
COc1cccc(-c2cccc3c2NC(=O)C3(C)Cc2cccc(F)c2)c1 (stereo not given) | . | -6 | -1 | . | . | .
CN1CC[C@@]2(CCCN(S(=O)(=O)c3ccccc3)C2)C1 | . | . | . | . | 0%[12.7 µM] | .
Cc1cc(SCC(=O)N(CC(C)C)c2c(N)n(CC(C)C)c(=O)[nH]c2=O)nc2ccccc12 | 3% | -8 | -10 | -6% | 6.3µM* | 11%
S=c1[nH]nc(COc2ccccc2)n1/N=C/c1ccc(Br)s1 | -38% | 2 | -12 | 56µM* | 7.9µM* | -33%
COc1ccc(C(=O)Nc2ccc3c(c2)nc2n3CCSC2)cc1 | -26% | -10 | -10 | -7% | 50µM* | -1%
COCCNC(=O)/C(C#N)=C/c1c(N2CCN(c3ccccc3)CC2)nc2c(C)cccn2c1=O | -39% | -24 | -29 | ? | ? | 4%
COC(=O)c1[nH]c2c(c1C)C(=O)CC(c1ccccc1)C2 (stereo not given) | -2% | 3 | 4 | -24% | 8%[12.7 µM] | 5%
COc1cc2nc(N3CCN(c4cc(C)ccc4C)CC3)nc(N)c2cc1OC | 50µM* | -13 | 1 | ? | 50µM* | -15%
O=C(CCNS(=O)(=O)c1ccc2c(c1)CCN2C(=O)C1CC1)Nc1ccc(Cl)cc1 | -1% | . | . | -15% | -2%[59 µM] | 18%[57 µM]
COc1ccccc1NC(=O)c1ccc(Br)o1 | 10% | -10 | -15 | 2% | 7%[12.7 µM] | 39%
CC(NC(=S)NC1CCCCC1)c1ccc(C(C)(C)C)cc1 (stereo not given) | -22% | -16 | 17 | -14% | . | 25%
O=C(COc1ccc(Br)cc1)NCCNC(=O)c1ccccn1 | -8% | -1 | 0 | 0% | 61% | 24%
COC(=O)/C=C/c1ccccc1CN1[C@@H](CC(=O)OC)c2ccccc2S1(=O)=O | -3% | -83* | -24 | -14% | -3%[0.501 µM] | 39%
Cn1c(CN2CCCC2)nc2cc(NC(=O)c3cccs3)ccc21 | ? | -2 | -2 | -36% | 14µM* | 20%
CC(C)(C)C(=O)Nc1ccc(C(=O)Nc2cc(NC(=O)c3ccc(NC(=O)C(C)(C)C)cc3)cc(C(=O)O)c2)cc1 | -4% | 11 | -12 | -14% | 13%[59 µM] | 9%
COc1ccc2c(c1)c(=O)c(S(=O)(=O)c1ccc(F)cc1)cn2Cc1ccccc1Cl | 1% | . | . | -12% | ? | 37%
Fc1cccc(NC(=S)N2CCn3cccc3C2c2cccnc2)c1 (stereo not given) | ? | -16 | -1 | -32% | 50µM* | -5%
COc1cccc(-c2sc3ccccc3c2-c2ccc(OCCN3CCCCC3)cc2)c1 | . | -7 | -24 | ? | . | -11%
COc1ccc(OC)c(NC(=O)CN(C)S(=O)(=O)c2ccc3[nH]c4c(c3c2)CCCC4)c1 | ? | . | . | ? | 13µM* | ?
COc1ccc(-c2cc(C(F)(F)F)nc(SCCC(=O)Nc3c(C)cccc3C)n2)cc1 | 2% | . | . | 7% | 4%[59 µM] | 41%
O=C(NCc1cccnc1)c1cc(C2CCCN(S(=O)(=O)c3cccc4cccnc34)C2)on1 (stereo not given) | . | 4 | 3 | . | . | .
Cc1cc(-c2nc3c4c5c(sc4[nH]c(=O)n3n2)CCC5)c(C)o1 | 50µM* | -1 | -17 | ? | ? | ?
Cc1cc2ccccc2n1CCNC(=O)C1CCCC1 | -21% | 3 | -2 | -20% | -11% | 12%
SMILES | BAZ2B inh | CtBP-E1A blk | Six1-Eya2 blk | JMJD2A Tudor inh | G9a inh | HP1b binding inh
CCOc1cc(/C=N/Nc2nc(-c3cccs3)c(NC(C)=O)s2)ccc1O | 40µM* | ? | -16 | 28µM* | 20µM* | 20µM*
O=C(O)CN1CCc2ccccc2C1 | -5% | -17 | 17 | 28µM* | ? | -23%
COc1cccc(Nc2nc(C(N)Cc3ccc(Cl)cc3)cs2)n1 (stereo not given) | . | -16 | -13 | . | . | .
O=C(CSc1nnc(NC2CCCCC2)s1)Nc1ccc2c(c1)C(=O)c1ccccc1C2=O | ? | . | ? | -24% | . | 16%
COc1cc(Cl)cc(NC(=O)CCN2CCN(C)CC2)c1 | -6% | 1 | 7 | -16% | 50µM* | 24%
Cc1ccc(Nc2c(-c3ccccn3)nc3ccc(Br)cn23)cc1 | -33% | . | . | ? | 17%[59 µM] | 34%
CC(=O)c1cc(-c2ccc(F)cc2)n(CCC(=O)NC(C)(C)C)c1C | 50µM* | . | -2 | -28% | -9% | 5%
CC(=O)c1ccc(N2CCN(S(=O)(=O)c3ccc4c(c3)NC(=O)CC(=O)N4)CC2)cc1 | -23% | 2 | 1 | 16µM* | 24% | -6%
COc1cc(NC(=O)C2=CC(c3ccc(F)cc3)=NS(=O)(=O)N2C)cc(OC)c1OC | 3% | . | . | 1% | -36%[59 µM] | 50%
Cc1nnc2sc(SCc3ccc(Br)cc3)nn2c1=O | . | 2 | 1 | -4% | -2% | 20%
Cn1c(=O)c2c(-c3ccccc3)n(Cc3cccnc3)cc2n(C)c1=O | 2% | 3 | 1 | -18% | 10µM* | 36%
CC1CCN(CC2CCN(C(=O)Nc3ccc(Br)cc3F)CC2)CC1 | 4% | . | . | -9% | -12%[59 µM] | 14%
CCCc1cc(=O)oc2cc(OC(C)C(=O)NC3CC(C)(C)NC(C)(C)C3)ccc12 (stereo not given) | -2% | . | 1 | -13% | 7.1µM* | 36%
O=C(Nc1ccc(F)c(Cl)c1)N1CCN(C(=O)c2nsc3ccccc23)CC1 | 1% | . | . | -1% | -1%[59 µM] | 37%
COc1cccc(C=NNc2nnc(NN=Cc3cccc(OC)c3OC)c3ccccc23)c1OC | . | -86* | -78* | 35µM* | . | ?
